Results from the supplement of paper PMC10849652.
Targets with a hit are over-represented here; the source holds about 8,800 in all. About 0.5% of all pairs of compound and target were hits.

How the values were obtained:
Test in all cases: log2 fold change, soluble protein after heating vs DMSO (PISA); higher = thermal stabilisation; K562 lysate, 10 uM; active = over 0.2 and 3.5 SD of the protein, either way, in both replicates (recomputed)
nilotinib = compound: Cc1cn(-c2cc(NC(=O)c3ccc(C)c(Nc4nccc(-c5cccnc5)n4)c3)cc(C(F)(F)F)c2)cn1 [nilotinib]
Method in brief: (§1)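 Soluble protein was defined as the supernatant remaining after 21,000xg for 90 min, following pooling of heated aliquots and adjustment to 0.5% NP-40 at 4°C. Before that, crude K562 extract at 1 mg/mL protein in PBS pH 7.4 with 1 mM MgCl2 was treated with 10 μM compound for 30 min and heated for 3 min across 48°C-58°C. Quantification used TMTpro 16plex LC-MS/MS with channel sums equalised, and values are log-two fold changes in thermal stability relative to solvent controls from duplicates.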

[1] = compound: Cc1nc(Nc2n[nH]c3c2CN(C(=O)N[C@H](CN(C)C)c2ccccc2)C3(C)C)c2sccc2n1
Method in brief: as §1

dasatinib = compound: Cc1nc(Nc2ncc(C(=O)Nc3c(C)cccc3Cl)s2)cc(N2CCN(CCO)CC2)n1 [dasatinib]
Method in brief: as §1

[2] = compound: Cc1ncc(-c2ccnc(Nc3ccc(S(C)(=O)=O)cc3)n2)n1C(C)C
Method in brief: as §1

[3] = compound: Cn1cc(-c2ccc3c(c2)CCN3C(=O)Cc2cccc(C(F)(F)F)c2)c2c(N)ncnc21
Method in brief: as §1

quisinostat = compound: Cn1cc(CNCC2CCN(c3ncc(C(=O)NO)cn3)CC2)c2ccccc21 [quisinostat]
Method in brief: as §1

tipifarnib = compound: Cn1cncc1[C@@](N)(c1ccc(Cl)cc1)c1ccc2c(c1)c(-c1cccc(Cl)c1)cc(=O)n2C [tipifarnib]
Method in brief: as §1

[4] = compound: NC(=O)Nc1cc(-c2cccc(F)c2)sc1C(=O)N[C@H]1CCCNC1
Method in brief: as §1

[5] = compound: NC(=O)c1cnc(N[C@@H]2CCCC[C@@H]2N)nc1Nc1cccc(-n2nccn2)c1
Method in brief: as §1

[6] = compound: NC1(c2ccc(-c3nc4ccn5c(=O)[nH]nc5c4cc3-c3ccccc3)cc2)CCC1
Method in brief: as §1

[7] = compound: NCC(=O)Nc1ccc(-n2nc(C(F)(F)F)cc2-c2ccc3c(ccc4ccccc43)c2)cc1
Method in brief: as §1

vorinostat = compound: O=C(CCCCCCC(=O)Nc1ccccc1)NO [vorinostat]
Method in brief: as §1

silmitasertib = compound: O=C(O)c1ccc2c(c1)nc(Nc1cccc(Cl)c1)c1ccncc12 [silmitasertib]
Method in brief: as §1

[8] = compound: O=C1NC(=O)C(c2cnc3ccccn23)=C1c1cn2c3c(cc(F)cc13)CN(C(=O)N1CCCCC1)CC2
Method in brief: as §1

entospletinib = compound: c1cn2cc(-c3ccc4cn[nH]c4c3)nc(Nc3ccc(N4CCOCC4)cc3)c2n1 [entospletinib]
Method in brief: as §1

Measured: log2 fold change

MTHFD1, A0A384N5Y3
MTHFD1, A0A384N5Y3, sequence (A0A384N5Y3 whole entry, looked up): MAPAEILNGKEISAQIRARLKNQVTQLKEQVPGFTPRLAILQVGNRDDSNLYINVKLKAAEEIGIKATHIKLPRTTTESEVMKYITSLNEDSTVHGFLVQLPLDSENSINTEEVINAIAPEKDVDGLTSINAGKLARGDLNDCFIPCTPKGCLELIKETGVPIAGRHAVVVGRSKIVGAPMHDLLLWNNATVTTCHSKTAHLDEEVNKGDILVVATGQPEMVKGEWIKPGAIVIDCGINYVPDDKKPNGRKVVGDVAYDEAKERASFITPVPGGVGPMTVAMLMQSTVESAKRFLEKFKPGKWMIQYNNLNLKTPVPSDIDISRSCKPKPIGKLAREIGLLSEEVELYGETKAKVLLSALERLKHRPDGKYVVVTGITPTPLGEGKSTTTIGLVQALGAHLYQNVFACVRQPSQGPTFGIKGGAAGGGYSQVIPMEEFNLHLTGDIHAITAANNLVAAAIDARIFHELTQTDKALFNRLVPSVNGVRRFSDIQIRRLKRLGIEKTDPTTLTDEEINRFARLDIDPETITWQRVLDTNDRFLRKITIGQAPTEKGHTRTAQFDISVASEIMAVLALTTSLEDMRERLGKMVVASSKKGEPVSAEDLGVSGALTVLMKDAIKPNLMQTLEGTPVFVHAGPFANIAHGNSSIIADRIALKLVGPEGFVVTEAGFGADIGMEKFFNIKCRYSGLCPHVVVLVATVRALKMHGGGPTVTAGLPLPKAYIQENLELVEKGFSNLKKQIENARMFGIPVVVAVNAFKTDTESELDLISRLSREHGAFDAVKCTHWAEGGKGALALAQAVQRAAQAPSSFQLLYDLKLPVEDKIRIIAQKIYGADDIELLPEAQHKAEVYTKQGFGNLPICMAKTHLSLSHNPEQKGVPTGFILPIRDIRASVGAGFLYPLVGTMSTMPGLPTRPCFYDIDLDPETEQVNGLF
inactive: nilotinib 0.005 | [1] -0.018 | dasatinib -0.081 | [2] -0.008 | [3] 0.032 | quisinostat -0.044 | tipifarnib -0.02 | [4] 0.039 | [5] 0.008 | [6] -0.017 | [7] 0.036 | silmitasertib 0.056 | [8] 0.028 | entospletinib 0.026
active: vorinostat -0.243

PAFAH1B3 (UniProt Q15102)
UniProt Q15102, sequence (Q15102 whole entry, looked up): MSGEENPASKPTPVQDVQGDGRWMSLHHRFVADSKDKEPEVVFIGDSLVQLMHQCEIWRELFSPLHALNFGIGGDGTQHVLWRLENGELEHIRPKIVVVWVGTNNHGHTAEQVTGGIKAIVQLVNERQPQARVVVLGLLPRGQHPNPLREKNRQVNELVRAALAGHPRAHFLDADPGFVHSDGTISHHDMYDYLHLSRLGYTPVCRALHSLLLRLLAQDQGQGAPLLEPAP
inactive: nilotinib 0.005 | [1] 0.036 | dasatinib -0.057 | [2] -0.026 | [3] 0.03 | quisinostat 0.01 | tipifarnib -0.01 | [4] -0.009 | [5] 0.031 | [6] 0.021 | [7] -0.013 | vorinostat -0.179 | silmitasertib 0.041 | [8] 0.003 | entospletinib -0.052

NLRP2 (UniProt Q9NX02)
UniProt Q9NX02, sequence (Q9NX02 whole entry, looked up): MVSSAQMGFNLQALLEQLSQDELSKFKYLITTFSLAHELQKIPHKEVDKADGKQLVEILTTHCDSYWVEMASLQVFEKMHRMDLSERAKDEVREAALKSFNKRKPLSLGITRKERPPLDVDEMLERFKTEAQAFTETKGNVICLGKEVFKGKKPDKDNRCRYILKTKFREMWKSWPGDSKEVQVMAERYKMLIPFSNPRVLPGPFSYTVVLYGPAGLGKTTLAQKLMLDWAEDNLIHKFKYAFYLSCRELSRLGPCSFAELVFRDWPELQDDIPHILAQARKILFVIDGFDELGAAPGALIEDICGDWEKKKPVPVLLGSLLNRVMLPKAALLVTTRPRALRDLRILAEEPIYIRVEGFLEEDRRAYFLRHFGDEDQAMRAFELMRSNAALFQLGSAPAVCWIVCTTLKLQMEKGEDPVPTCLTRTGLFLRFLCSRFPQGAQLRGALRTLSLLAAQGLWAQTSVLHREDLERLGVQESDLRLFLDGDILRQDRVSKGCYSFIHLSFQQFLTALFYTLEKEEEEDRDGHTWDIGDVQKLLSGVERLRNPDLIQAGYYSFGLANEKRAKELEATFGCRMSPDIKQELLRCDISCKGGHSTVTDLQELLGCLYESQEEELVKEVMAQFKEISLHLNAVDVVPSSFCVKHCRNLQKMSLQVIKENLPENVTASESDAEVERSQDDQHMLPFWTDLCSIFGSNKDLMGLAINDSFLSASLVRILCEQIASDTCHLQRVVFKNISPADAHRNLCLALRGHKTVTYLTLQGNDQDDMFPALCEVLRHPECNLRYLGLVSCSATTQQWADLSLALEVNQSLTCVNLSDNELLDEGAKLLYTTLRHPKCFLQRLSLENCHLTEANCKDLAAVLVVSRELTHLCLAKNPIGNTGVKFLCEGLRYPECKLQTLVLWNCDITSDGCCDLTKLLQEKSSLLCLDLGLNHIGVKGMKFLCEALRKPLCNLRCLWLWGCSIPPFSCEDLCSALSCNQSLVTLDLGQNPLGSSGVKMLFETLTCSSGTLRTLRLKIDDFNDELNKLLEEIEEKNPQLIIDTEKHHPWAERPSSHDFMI
inactive: nilotinib -0.002 | [1] 0.013 | dasatinib -0.019 | [2] 0.007 | [3] 0.032 | quisinostat -0.031 | tipifarnib -0.008 | [4] 0.013 | [5] 0.003 | [6] 0.026 | [7] -0.031 | silmitasertib 0.062 | [8] -0.015 | entospletinib 0.011
active: vorinostat -0.528

NCKAP1L (UniProt P55160)
UniProt P55160, sequence (P55160 whole entry, looked up): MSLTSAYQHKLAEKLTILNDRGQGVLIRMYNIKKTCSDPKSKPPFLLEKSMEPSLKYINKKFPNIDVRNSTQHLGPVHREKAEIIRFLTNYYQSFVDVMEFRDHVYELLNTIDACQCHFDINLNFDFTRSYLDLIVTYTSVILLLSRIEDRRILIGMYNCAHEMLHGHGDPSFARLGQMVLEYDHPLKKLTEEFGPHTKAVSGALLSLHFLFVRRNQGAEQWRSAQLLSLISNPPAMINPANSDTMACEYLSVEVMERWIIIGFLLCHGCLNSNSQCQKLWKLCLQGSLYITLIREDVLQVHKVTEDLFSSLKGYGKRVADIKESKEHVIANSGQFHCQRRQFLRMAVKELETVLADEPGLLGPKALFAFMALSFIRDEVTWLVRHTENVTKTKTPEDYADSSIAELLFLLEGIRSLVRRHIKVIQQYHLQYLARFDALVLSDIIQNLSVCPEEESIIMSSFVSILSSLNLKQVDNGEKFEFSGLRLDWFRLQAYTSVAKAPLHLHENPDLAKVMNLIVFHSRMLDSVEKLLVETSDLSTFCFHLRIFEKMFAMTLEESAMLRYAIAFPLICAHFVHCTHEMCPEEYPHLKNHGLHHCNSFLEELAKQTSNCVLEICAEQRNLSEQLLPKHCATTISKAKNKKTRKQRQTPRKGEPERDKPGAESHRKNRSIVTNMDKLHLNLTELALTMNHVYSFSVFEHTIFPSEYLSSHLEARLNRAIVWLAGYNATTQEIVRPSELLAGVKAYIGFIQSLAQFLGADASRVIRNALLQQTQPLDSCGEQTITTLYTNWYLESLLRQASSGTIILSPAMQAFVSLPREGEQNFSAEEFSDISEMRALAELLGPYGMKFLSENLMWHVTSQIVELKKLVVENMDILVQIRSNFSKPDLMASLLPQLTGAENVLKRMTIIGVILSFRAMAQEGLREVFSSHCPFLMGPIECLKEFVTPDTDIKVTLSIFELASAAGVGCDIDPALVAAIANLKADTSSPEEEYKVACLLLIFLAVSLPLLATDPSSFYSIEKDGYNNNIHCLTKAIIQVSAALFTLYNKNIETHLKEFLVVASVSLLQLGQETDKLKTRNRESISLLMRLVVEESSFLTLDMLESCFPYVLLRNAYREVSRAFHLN
active: vorinostat -0.444
inactive: nilotinib 0.001 | [1] -0.017 | dasatinib -0.034 | [2] 0.072 | [3] 0.005 | quisinostat -0.034 | tipifarnib 0.032 | [4] 0.055 | [5] 0.017 | [6] 0.023 | [7] 0.288 | silmitasertib -0.039 | [8] -0.001 | entospletinib 0.029

NCAPH2 (UniProt Q6IBW4)
UniProt Q6IBW4, sequence (Q6IBW4 whole entry, looked up): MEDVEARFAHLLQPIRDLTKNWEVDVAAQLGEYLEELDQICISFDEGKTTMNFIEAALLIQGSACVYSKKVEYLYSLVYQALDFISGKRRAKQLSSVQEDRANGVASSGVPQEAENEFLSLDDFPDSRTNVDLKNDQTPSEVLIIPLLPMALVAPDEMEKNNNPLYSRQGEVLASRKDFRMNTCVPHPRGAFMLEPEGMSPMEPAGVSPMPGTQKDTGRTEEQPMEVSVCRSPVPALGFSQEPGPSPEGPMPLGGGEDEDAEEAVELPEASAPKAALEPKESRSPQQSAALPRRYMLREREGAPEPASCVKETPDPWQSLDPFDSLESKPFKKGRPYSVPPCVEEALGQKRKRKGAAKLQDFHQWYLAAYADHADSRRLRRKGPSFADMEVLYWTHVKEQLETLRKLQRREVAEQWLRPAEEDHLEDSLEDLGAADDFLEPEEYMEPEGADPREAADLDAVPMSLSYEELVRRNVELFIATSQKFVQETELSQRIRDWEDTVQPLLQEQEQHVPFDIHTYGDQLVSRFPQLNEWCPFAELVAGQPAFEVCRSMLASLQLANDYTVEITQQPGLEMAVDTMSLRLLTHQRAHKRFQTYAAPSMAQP
active: vorinostat -0.277
inactive: nilotinib -0.029 | [1] 0 | dasatinib -0.011 | [2] -0.048 | [3] 0.066 | quisinostat 0.051 | tipifarnib -0.014 | [4] 0.058 | [5] 0.004 | [6] 0.025 | [7] 0.052 | silmitasertib 0 | [8] 0.037 | entospletinib -0.008
